Targets with a hit are over-represented here; the source holds about 7,900 in all. About 0.6% of all pairs of compound and target were hits. A number with no mark means an inactive call.
Key:
Experiment in all cases: log2 fold change, soluble protein after heating vs DMSO (PISA); higher = thermal stabilisation; K562 cells, 10 uM, 30 min; active = over 0.2 and 3.5 SD of the protein, either way, in both replicates (recomputed)
[1] = compound: Cc1ccc(NC(=O)c2ccc(CN3CC[C@H](N(C)C)C3)c(C(F)(F)F)c2)cc1Nc1nccc(-c2cncnc2)n1 [bafetinib]
In short: (§1)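 For each measurement, 10 μM compound was applied for 30 min to K562 cells at 2×10^6 cells/mL. Aliquots were heated for 3 min across 48°C-58°C, pooled, and extracted in PBS with 0.5% NP-40 at 4°C; the supernatant after 21,000xg for 90 min was soluble protein. This was quantified by TMTpro 16plex LC-MS/MS with channel sums equalised, and thermal stability was reported relative to control samples from duplicates, on a log2 fold-change scale.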

[2] = compound: Cc1cccc(CC(=O)N2CCc3c2ccc(-c2cn(C)c4ncnc(N)c24)c3F)n1
In short: as §1

[3] = compound: Cc1cn(-c2cc(NC(=O)c3ccc(C)c(Nc4nccc(-c5cccnc5)n4)c3)cc(C(F)(F)F)c2)cn1 [nilotinib]
In short: as §1

[4] = compound: Cc1nc(Nc2n[nH]c3c2CN(C(=O)N[C@H](CN(C)C)c2ccccc2)C3(C)C)c2sccc2n1
In short: as §1

[5] = compound: Cc1nc(Nc2ncc(C(=O)Nc3c(C)cccc3Cl)s2)cc(N2CCN(CCO)CC2)n1 [dasatinib]
In short: as §1

[6] = compound: Cc1ncc(-c2ccnc(Nc3ccc(S(C)(=O)=O)cc3)n2)n1C(C)C
In short: as §1

[7] = compound: Cn1cc(-c2ccc3c(c2)CCN3C(=O)Cc2cccc(C(F)(F)F)c2)c2c(N)ncnc21
In short: as §1

[8] = compound: Cn1cc(-c2ccc3nnc(C(F)(F)c4ccc5ncccc5c4)n3n2)cn1
In short: as §1

[9] = compound: Cn1cncc1[C@@](N)(c1ccc(Cl)cc1)c1ccc2c(c1)c(-c1cccc(Cl)c1)cc(=O)n2C [tipifarnib]
In short: as §1

[10] = compound: FC(F)(F)c1ccc(/C=C/c2nc(COc3ccc(CCCCn4ccnn4)cc3)co2)cc1 [mubritinib]
In short: as §1

[11] = compound: NC(=O)Nc1cc(-c2cccc(F)c2)sc1C(=O)N[C@H]1CCCNC1
In short: as §1

[12] = compound: NC(=O)c1cnc(N[C@@H]2CCCC[C@@H]2N)nc1Nc1cccc(-n2nccn2)c1
In short: as §1

[13] = compound: NC1(c2ccc(-c3nc4ccn5c(=O)[nH]nc5c4cc3-c3ccccc3)cc2)CCC1
In short: as §1

[14] = compound: NCC(=O)Nc1ccc(-n2nc(C(F)(F)F)cc2-c2ccc3c(ccc4ccccc43)c2)cc1
In short: as §1

[15] = compound: Nc1ccccc1NC(=O)c1ccc(CNC(=O)OCc2cccnc2)cc1 [entinostat]
In short: as §1

[16] = compound: O=C(CCCCCCC(=O)Nc1ccccc1)NO [vorinostat]
In short: as §1

[17] = compound: O=C(CCCCCCNC(=O)c1cnc(N(c2ccccc2)c2ccccc2Cl)nc1)NO [citarinostat]
In short: as §1

[18] = compound: O=C(O)c1ccc2c(c1)nc(Nc1cccc(Cl)c1)c1ccncc12 [silmitasertib]
In short: as §1

[19] = compound: c1cc(OCCN2CCCCC2)cc(-c2n[nH]c3ccc(-c4nnc[nH]4)cc23)c1
In short: as §1

[20] = compound: O=C1NC(=O)C(c2cnc3ccccn23)=C1c1cn2c3c(cc(F)cc13)CN(C(=O)N1CCCCC1)CC2
In short: as §1

UniProt O95857, sequence (O95857 whole entry, looked up): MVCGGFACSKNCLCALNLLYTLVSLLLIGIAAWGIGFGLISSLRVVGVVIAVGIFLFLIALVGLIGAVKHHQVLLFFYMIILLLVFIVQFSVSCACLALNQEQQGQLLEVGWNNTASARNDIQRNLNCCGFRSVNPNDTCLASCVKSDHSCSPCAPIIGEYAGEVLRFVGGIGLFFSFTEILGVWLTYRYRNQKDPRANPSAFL
UniProt Q641Q2, sequence (Q641Q2 whole entry, looked up): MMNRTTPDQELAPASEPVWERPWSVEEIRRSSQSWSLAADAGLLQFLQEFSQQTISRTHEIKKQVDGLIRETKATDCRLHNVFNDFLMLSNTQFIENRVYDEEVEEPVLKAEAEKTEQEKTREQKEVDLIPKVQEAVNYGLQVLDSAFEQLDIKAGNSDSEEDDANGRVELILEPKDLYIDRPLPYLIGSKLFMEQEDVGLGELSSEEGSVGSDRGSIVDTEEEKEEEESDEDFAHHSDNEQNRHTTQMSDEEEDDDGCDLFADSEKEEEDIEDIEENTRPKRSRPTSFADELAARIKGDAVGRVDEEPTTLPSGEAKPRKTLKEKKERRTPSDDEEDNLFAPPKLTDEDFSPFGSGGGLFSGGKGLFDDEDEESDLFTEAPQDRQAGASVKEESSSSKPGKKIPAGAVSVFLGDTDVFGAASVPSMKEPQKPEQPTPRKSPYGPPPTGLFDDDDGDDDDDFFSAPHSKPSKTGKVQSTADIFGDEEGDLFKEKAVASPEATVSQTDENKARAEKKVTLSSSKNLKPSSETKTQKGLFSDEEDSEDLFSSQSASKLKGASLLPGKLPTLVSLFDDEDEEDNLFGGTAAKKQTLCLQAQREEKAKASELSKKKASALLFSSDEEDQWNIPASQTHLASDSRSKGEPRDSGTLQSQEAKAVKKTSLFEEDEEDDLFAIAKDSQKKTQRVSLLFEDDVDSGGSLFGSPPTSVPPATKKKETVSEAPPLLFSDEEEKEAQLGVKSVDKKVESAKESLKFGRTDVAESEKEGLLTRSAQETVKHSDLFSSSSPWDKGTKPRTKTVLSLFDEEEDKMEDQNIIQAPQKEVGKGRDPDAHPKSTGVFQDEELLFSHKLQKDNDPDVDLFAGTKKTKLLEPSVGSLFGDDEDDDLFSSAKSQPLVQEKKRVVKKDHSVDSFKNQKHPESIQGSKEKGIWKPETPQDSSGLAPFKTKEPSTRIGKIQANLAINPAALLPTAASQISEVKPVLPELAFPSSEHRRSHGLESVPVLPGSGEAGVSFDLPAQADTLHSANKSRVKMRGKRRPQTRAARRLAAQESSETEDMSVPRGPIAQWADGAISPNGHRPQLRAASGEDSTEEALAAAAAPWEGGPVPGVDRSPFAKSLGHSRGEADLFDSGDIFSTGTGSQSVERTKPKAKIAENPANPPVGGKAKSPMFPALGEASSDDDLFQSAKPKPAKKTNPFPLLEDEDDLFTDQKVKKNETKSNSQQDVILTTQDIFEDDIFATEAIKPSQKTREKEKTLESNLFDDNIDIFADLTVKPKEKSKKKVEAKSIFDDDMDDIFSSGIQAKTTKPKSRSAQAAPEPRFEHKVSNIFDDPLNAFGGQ
UniProt Q9C037, sequence (Q9C037 whole entry, looked up): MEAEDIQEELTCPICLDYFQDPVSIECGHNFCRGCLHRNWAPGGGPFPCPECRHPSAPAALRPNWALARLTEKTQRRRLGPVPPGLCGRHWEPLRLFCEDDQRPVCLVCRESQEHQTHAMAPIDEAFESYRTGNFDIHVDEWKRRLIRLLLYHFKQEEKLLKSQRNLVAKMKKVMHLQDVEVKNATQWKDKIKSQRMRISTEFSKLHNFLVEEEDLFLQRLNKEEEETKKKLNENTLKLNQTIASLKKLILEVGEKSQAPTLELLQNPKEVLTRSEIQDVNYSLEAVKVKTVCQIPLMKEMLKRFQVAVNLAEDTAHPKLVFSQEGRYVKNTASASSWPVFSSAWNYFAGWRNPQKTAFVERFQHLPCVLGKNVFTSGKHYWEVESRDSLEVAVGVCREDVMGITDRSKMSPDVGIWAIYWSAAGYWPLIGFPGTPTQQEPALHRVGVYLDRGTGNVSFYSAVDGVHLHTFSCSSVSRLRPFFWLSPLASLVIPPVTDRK
UniProt Q9Y5Z9, sequence (Q9Y5Z9 whole entry, looked up): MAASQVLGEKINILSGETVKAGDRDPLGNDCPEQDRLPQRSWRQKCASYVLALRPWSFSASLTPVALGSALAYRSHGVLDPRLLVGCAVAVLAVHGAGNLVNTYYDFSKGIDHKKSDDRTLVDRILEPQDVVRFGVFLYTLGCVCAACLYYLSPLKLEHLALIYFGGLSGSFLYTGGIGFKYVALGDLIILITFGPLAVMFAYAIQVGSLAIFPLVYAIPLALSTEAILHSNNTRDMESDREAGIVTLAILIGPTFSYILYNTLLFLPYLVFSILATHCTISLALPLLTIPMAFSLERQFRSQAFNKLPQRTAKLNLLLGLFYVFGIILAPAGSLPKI
UniProt Q01081, sequence (Q01081 whole entry, looked up): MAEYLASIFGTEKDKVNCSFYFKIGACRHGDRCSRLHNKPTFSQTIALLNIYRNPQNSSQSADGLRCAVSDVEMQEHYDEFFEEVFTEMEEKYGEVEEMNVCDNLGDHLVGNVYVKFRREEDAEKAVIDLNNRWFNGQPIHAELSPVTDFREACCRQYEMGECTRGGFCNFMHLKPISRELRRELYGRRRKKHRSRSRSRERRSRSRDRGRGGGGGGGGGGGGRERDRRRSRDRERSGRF
UniProt Q7Z3J2, sequence (Q7Z3J2 whole entry, looked up): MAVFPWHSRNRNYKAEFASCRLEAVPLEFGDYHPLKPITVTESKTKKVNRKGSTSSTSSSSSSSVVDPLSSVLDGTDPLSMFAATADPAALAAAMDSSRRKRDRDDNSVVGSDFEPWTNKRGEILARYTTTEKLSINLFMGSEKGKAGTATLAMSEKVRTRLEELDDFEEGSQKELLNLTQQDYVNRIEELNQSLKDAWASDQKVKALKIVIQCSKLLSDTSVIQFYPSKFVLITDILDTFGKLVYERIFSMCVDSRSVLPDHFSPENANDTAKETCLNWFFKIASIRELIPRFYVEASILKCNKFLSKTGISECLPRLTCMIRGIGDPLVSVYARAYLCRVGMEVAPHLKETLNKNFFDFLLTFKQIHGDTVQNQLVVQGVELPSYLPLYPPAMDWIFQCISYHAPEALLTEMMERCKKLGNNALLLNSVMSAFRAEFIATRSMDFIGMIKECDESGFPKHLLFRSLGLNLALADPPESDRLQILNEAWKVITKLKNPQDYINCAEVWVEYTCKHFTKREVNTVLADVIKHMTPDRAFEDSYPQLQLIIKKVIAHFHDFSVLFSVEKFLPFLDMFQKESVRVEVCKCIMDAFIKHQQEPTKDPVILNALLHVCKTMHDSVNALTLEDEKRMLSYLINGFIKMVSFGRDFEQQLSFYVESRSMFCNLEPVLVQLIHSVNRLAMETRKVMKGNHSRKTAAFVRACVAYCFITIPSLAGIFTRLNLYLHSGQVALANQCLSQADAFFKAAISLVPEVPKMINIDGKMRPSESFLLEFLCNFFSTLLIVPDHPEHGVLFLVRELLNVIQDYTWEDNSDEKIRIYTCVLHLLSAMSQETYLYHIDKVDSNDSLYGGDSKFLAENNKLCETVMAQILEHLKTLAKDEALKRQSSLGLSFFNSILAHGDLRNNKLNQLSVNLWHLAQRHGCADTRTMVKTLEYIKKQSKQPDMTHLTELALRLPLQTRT
UniProt P61960, sequence (P61960 whole entry, looked up): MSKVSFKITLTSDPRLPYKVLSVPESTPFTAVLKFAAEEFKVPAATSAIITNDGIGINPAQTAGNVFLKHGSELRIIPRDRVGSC
UniProt Q5VZI3, sequence (Q5VZI3 whole entry, looked up): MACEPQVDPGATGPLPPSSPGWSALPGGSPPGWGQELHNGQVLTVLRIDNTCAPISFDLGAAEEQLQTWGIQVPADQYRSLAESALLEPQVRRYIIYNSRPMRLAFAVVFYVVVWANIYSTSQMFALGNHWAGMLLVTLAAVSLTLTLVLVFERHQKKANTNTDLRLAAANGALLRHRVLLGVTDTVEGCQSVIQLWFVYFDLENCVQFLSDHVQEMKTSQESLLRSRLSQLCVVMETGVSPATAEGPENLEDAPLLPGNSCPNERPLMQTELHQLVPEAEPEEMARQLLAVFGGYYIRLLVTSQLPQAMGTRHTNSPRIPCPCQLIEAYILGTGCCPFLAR
UniProt Q8NEZ2, sequence (Q8NEZ2 whole entry, looked up): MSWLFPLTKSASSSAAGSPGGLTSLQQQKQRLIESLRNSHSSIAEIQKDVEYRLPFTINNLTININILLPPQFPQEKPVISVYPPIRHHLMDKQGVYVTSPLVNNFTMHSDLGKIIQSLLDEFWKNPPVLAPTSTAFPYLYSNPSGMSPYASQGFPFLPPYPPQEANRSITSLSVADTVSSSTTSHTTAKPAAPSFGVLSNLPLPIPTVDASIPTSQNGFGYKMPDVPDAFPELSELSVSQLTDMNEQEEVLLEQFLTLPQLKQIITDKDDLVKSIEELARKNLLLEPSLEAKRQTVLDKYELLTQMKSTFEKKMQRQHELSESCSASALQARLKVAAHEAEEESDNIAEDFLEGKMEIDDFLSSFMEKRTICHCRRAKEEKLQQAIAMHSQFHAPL
UniProt Q7Z7N9, sequence (Q7Z7N9 whole entry, looked up): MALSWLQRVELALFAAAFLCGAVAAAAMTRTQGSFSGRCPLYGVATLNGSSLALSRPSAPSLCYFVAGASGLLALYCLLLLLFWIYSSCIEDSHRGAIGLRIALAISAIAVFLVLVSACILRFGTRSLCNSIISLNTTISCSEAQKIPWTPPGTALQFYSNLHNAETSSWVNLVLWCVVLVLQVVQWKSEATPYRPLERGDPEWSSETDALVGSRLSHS
UniProt Q86XT9, sequence (Q86XT9 whole entry, looked up): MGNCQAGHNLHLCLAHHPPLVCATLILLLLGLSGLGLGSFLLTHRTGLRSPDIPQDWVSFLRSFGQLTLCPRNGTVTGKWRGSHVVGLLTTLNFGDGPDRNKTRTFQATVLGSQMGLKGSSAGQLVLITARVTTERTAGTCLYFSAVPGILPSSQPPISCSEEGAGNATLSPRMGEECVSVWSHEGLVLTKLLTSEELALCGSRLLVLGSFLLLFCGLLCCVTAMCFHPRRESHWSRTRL

Target | log2 fold change [1] | log2 fold change [2] | log2 fold change [3] | log2 fold change [4] | log2 fold change [5] | log2 fold change [6] | log2 fold change [7] | log2 fold change [8] | log2 fold change [9] | log2 fold change [10] | log2 fold change [11] | log2 fold change [12] | log2 fold change [13] | log2 fold change [14] | log2 fold change [15] | log2 fold change [16] | log2 fold change [17] | log2 fold change [18] | log2 fold change [19] | log2 fold change [20]
TXNL4B (UniProt Q9NX01) | -0.1 | 0.005 | 0.003 | -0.041 | -0.042 | 0.01 | 0.007 | 0.028 | 0.008 | 0.17 | 0.098 | -0.112 | -0.035 | 0.709 (active) | -0.024 | 0.02 | 0.029 | 0.118 | 0.117 | 
TMEM268 isoform 3 (UniProt Q5VZI3) | 0.318 | -0.096 | 0.008 | -0.005 | -0.194 | 0.165 | 0.112 | 0.014 | 0.003 | 0.109 | 0.12 | 0.057 | -0.141 |  | 0.059 | 0.162 | 0.084 | -0.114 | -0.117 | 0.174
WASHC2A (UniProt Q641Q2) | -0.078 | -0.025 | 0.002 | -0.039 | 0.022 | -0.012 | -0.088 | 0.035 | 0.052 | 0.004 | -0.013 | -0.012 | -0.159 | 0.021 | -0.038 | 0.024 | -0.035 | 0.072 | -0.056 | 0.016
TMEM41A (UniProt Q96HV5) | -0.037 | 0.276 (active) | -0.008 | -0.01 | 0.054 | -0.049 |  | 0.082 | 0.026 | 0.062 | -0.005 | -0.053 | 0.002 | -0.066 | -0.027 | 0.09 | 0.04 | -0.015 | -0.059 | -0.018
VPS37A (UniProt Q8NEZ2) | -0.065 | -0.06 | -0.134 | -0.27 | -0.168 | -0.039 | 0.048 | 0.014 | -0.112 | -0.038 | -0.066 | -0.021 | -0.317 | -0.051 | 0.121 | 0.113 |  | 0.02 |  | -0.198
UBIAD1 (UniProt Q9Y5Z9) | -0.004 | -0.022 | 0.074 | 0.004 | 0.176 | -0.004 | 0.052 | 0.006 | 0.003 | -0.144 | -0.089 | 0 | 0.055 | -0.122 | -0.076 | -0.075 | -0.301 | 0.013 | 0.181 | 
UFM1 isoform 2 (UniProt P61960) | -0.061 | 0.089 | -0.009 | 0.023 | 0.116 | 0.002 | 0.045 |  | -0.016 | -0.015 | -0.031 | -0.114 | -0.087 | -0.057 | -0.012 | -0.057 | -0.044 | -0.025 | -0.218 | -0.007
TRABD (UniProt Q9H4I3) | 0.202 | -0.038 | 0.185 | 0.02 |  | -0.093 | 0.145 | -0.013 | 0.012 | -0.032 | 0.008 | -0.006 | 0.1 | 0.157 | -0.022 | 0.009 | -0.014 | 0.188 | -0.026 | 0.055
TMEM9B (UniProt Q9NQ34) | -0.039 | 0.036 | 0.005 | 0.009 |  | -0.015 | 0.051 | 0.164 | -0.108 | 0.009 | -0.025 | 0.004 | -0.093 | -0.111 | 0.025 | 0.051 | 0.023 | 0.038 | -0.121 | 0.043
TRIM4 (UniProt Q9C037) | 0.039 | -0.015 | 0.111 | 0.101 |  | 0.058 | 0.042 | -0.138 | -0.014 | 0.033 | -0.04 | 0.007 | 0.082 | -0.294 | 0.03 | -0.03 | -0.006 | 0.042 | -0.049 | -0.051
TSPAN13 (UniProt O95857) | -0.101 | 0.014 | 0.056 | -0.035 | -0.163 | -0.095 | -0.038 | 0.095 | -0.008 | 0.226 | -0.091 |  | -0.125 | 0.03 | -0.109 | 0.002 |  | 0 |  | -0.166
U2AF1 isoform 2 (UniProt Q01081) | 0.037 | -0.06 | -0.017 | -1.31 (active) | -0.056 | 0.058 | 0.01 | -0.06 | 0.034 | -0.099 | -0.174 | -0.017 | 0.058 | -0.096 | -0.013 | -0.021 | 0.039 | -0.034 | -0.093 | -0.039
TMEM189-UBE2V1 (UniProt I3L0A0) | -0.038 | -0.035 | -0.012 | 0.229 (active) | -0.009 | 0.055 | 0.015 | 0.069 | 0.056 | 0.026 | 0.06 | -0.018 | -0.063 | -0.018 | -0.097 | 0.005 | 0.046 | -0.058 | -0.016 | 0.009
TRIM23 (UniProt P36406) | -0.006 | -0.121 | -0.091 | 0.001 | -0.004 | 0.088 | 0.126 | 0.002 |  | 0.028 | -0.025 |  | -0.02 | -0.083 | -0.01 | 0.06 | 0.015 | -0.044 | -0.026 | 
TMEM219 (UniProt Q86XT9) | -0.211 | 0.027 | -0.243 | 0.216 | -0.11 | 0.032 | 0.092 |  | 0.063 |  | 0.079 | 0.033 |  | 0.036 | 0.052 | 0.389 (active) |  |  |  | -0.025
VPS35L (UniProt Q7Z3J2) | 0.006 | -0.008 | -0.201 | 0.101 | -0.056 | -0.123 | -0.152 | 0.009 | -0.002 | 0.02 | -0.038 | 0.004 | -0.137 | -0.012 | 0.006 | -0.039 | 0.08 | 0.111 | -0.062 | -0.006
TMEM179B (UniProt Q7Z7N9) | -0.074 | -0.065 | 0.046 | -0.018 |  | -0.013 | 0.154 | 0.019 | 0.167 | -0.025 | -0.235 | 0.079 | -0.255 |  | 0.04 | -0.156 | -0.019 | -0.043 | -0.112 | -0.173

— the supplement of paper PMC10849652
